Here are results for eight compounds from PubChem BioAssay.

For assay [1], the system named is Wnt5a (protein binding on small-molecule microarray). Put plainly: small molecules binding Wnt5a protein – biophysical, small-molecule microarray, 635/667 nm fluorescence, primary screen (AID 1142).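 Also: fluorescence read at 667 nm with signal to noise per printed feature.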 Conditions: 635 nm fluorescence, higher = more signal.
The nature of assay [2]: ATP-based viability of Huh7 replicon cells – cell-based, CellTiter-Glo luminescence, basal, 48 h, cytotoxicity control for HCV replication inhibitor project, primary screen (AID 1143).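 Also: Huh7 hepatoma cells carrying a hepatitis C replication reporter with no stimulus; test concentration not given here.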 Particulars: higher = more signal, called active from +8 up or from −8 down. A general note: A replicon is a self-replicating genome or part of one, used to study replication in cells.
Assay [3] in a line: Pseudomonas biofilm growth suppression – PAO1 strain, BacTiter-Glo luminescence, LB-PBS, primary screen (AID 1144). Particulars: P. aeruginosa PAO1 biofilm, 12 h, higher = more signal.
Assay [4] can be described thus: basal CRE-LacZ reporter activity in PC12 – cell-based, unstimulated, primary screen (AID 1145). Conditions: no forskolin, luminescence, 4.5 h, higher = more signal, called active from +8 up or from −8 down.
The nature of assay [5]: forskolin-driven CRE-LacZ activity in PC12 – cell-based, CRE-LacZ reporter, forskolin-stimulated, primary screen (AID 1146).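 Also: PC12 cells with 6xCRE LacZ reporter stimulated by forskolin 10 µM; beta-galactosidase reporter signal reflecting CREB driven transcription.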 Particulars: luminescence, 4.5 h, higher = more signal, called active from +8 up or from −8 down.
Assay [6] deals with Streptavidin (Streptomyces avidinii) (UniProt P22629). Briefly: compounds binding control protein streptavidin – biophysical, small-molecule microarray, 635/667 nm fluorescence, artefact control for SMM compound annotation, primary screen (AID 1147).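 Also: signal reflects streptavidin binding to arrayed compounds as a control protein.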 Particulars: higher = more signal.
Chain of Streptavidin (Streptomyces avidinii) (P22629 whole entry, looked up): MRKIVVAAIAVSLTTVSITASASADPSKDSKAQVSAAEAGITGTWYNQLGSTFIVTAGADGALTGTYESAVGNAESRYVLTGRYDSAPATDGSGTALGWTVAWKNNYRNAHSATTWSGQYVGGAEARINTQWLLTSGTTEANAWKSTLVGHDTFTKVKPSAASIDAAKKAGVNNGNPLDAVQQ
The nature of assay [7]: probe aInhba binding on compound microarray – biochemical, small-molecule microarray, 635/667 nm fluorescence, primary screen (AID 1148).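 Also: score merges 667nm spot fluorescence with signal-to-noise for antibody binding to printed compounds.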 Particulars: higher = more signal.
Assay [8] concerns the target Torsin-1A (Homo sapiens) (UniProt O14656). Put plainly: TOR1A wild-type binding on microarray – cell lysate, small-molecule microarray, lysate, 635/667 nm, primary screen (AID 1149). Conditions: COS7 hTOR1A-WT lysate, 635 nm fluorescence, higher = more signal.
The target is the same in assay [9]. Briefly: torsin A mutant lysate binding on microarrays – cell lysate, small-molecule microarray, COS7 lysate, 635/667 nm fluorescence, primary screen (AID 1150).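 Also: score pools 667 nm emission and signal to noise measuring lysate protein binding.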 Particulars: COS7 hTOR1A mutant lysate, 635 nm fluorescence, higher = more signal.
The test system of assay [10] is Sonic hedgehog protein (Shh). Briefly: Sonic hedgehog microarray binding compounds – biochemical, small-molecule microarray, 635/667 nm fluorescence, primary screen (AID 1151).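 Also: Shh protein binding to compounds spotted on small-molecule microarray slides; score combines spot fluorescence intensity with signal-to-noise across triplicate slides.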 Conditions: 635 nm fluorescence, higher = more signal.
The nature of assay [11]: optical density shifts of acrAB sulA E. coli – strain DRC41, OD650, 48 h, E. coli filamentation inducer project, primary screen (AID 1152).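 Also: E. coli MC1000 strain DRC41 lacking acrAB efflux pump and sulA.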 Conditions: higher = more signal, called active from +8 up or from −8 down.
Assay [12] can be described thus: probe aLefty1 binding on compound microarray – biochemical, small-molecule microarray, 635/667 nm fluorescence, primary screen (AID 1153).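 Also: score merges spot fluorescence with signal-to-noise ratio from the scanned slide images.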 Particulars: higher = more signal.
The nature of assay [13]: plasmodial surface anion channel blockers, osmotic lysis – cell-based, P. falciparum Indochina, OD700, 1 h, primary screen (AID 1154). Conditions: P. falciparum Indochina infected RBC osmotic lysis, higher = more signal, called active from +8 up or from −8 down.
Assay [14] in a line: plasmodial surface anion channel blockers, osmotic lysis – cell-based, P. falciparum Indochina, OD700, 2 h, primary screen (AID 1155).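 Also: lysis reports solute entry through the parasite surface anion channel PSAC.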 Conditions: P. falciparum Indochina infected erythrocytes, higher = more signal, called active from +8 up or from −8 down.
Assay [15] is described as follows: changes in parasitized red cell lysis, either direction – P. falciparum Indochina, OD700, 3 h, PSAC antagonist project, primary screen (AID 1156). Particulars: P. falciparum-infected erythrocytes, osmotic lysis, higher = more signal, called active from +8 up or from −8 down.
The nature of assay [16]: plasmodial surface anion channel blockers, osmotic lysis – cell-based, P. falciparum Indochina, OD700, 18 h, primary screen (AID 1157). Particulars: P. falciparum Indochina infected erythrocytes, osmotic lysis OD700, 18 h; higher = more signal, called active from +8 up or from −8 down.
The nature of assay [17]: S6 kinase pathway phospho-S6 level changes – cell-based, A549, cytoblot, luminescence, serum-stimulated, primary screen (AID 1158).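 Also: serum-stimulated A549 lung adenocarcinoma cells; signal is phosphorylated S6 detected by cytoblot immunostaining with HRP secondary.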 Particulars: 5 h, higher = more signal.
Assay [18] addresses NADPH oxidase 2 (Homo sapiens) (UniProt P04839). Put plainly: compounds shifting NOX2 Amplex Red fluorescence – cell-based, HEK293-NOX2, PMA-stimulated, NOX inhibitor project, primary screen (AID 1159). Also: test concentration not given here. Particulars: 45 min, higher = more signal, called active from +8 up or from −8 down.
Assay [19] concerns the target NADPH oxidase 4 (Homo sapiens) (UniProt Q9NPH5). Briefly: compounds shifting NOX4 Amplex Red fluorescence – cell-based, HEK293-NOX4, tetracycline-induced, NOX inhibitor project, primary screen (AID 1160). Particulars: HEK293-NOX4, Amplex Red H2O2 fluorescence, 45 min; higher = more signal, called active from +8 up or from −8 down.
Assay [20] has as its target NADPH oxidase 5 (Homo sapiens) (UniProt Q96PH1). Put plainly: compounds shifting NOX5 Amplex Red fluorescence – cell-based, HEK293-NOX5, NOX inhibitor project, primary screen (AID 1161). Particulars: HEK293-NOX5, ionomycin, 45 min, higher = more signal.

The structures appear in SMILES notation. Activity calls are given as the source filed them. Unless noted, no rule for the calls is given here.

Chain of NADPH oxidase 4 (Homo sapiens) (Q9NPH5 whole entry, looked up): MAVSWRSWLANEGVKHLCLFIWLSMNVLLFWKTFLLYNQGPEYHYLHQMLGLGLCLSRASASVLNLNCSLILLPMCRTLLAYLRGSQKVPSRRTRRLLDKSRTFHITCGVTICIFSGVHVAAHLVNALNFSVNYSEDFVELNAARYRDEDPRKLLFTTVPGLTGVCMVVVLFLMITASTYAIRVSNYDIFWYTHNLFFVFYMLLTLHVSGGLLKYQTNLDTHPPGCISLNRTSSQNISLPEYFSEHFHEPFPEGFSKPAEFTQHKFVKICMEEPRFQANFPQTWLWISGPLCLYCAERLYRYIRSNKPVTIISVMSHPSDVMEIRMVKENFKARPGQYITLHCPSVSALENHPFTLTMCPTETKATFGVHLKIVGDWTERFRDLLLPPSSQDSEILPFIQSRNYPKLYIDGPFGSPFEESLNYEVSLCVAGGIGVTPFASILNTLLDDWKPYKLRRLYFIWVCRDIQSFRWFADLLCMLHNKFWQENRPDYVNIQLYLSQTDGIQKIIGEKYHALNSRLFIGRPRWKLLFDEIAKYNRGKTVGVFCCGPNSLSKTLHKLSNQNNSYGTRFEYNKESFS
Chain of Torsin-1A (Homo sapiens) (O14656 whole entry, looked up): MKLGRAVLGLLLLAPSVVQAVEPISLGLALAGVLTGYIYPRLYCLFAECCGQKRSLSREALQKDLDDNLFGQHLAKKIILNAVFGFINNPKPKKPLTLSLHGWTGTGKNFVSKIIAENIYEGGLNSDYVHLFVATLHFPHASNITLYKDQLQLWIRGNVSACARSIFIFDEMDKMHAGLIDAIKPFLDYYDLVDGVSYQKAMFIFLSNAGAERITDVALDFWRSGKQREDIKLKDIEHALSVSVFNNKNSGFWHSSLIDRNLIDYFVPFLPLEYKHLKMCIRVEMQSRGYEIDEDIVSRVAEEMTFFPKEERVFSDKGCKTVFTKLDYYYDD
Chain of NADPH oxidase 2 (Homo sapiens) (P04839 whole entry, looked up): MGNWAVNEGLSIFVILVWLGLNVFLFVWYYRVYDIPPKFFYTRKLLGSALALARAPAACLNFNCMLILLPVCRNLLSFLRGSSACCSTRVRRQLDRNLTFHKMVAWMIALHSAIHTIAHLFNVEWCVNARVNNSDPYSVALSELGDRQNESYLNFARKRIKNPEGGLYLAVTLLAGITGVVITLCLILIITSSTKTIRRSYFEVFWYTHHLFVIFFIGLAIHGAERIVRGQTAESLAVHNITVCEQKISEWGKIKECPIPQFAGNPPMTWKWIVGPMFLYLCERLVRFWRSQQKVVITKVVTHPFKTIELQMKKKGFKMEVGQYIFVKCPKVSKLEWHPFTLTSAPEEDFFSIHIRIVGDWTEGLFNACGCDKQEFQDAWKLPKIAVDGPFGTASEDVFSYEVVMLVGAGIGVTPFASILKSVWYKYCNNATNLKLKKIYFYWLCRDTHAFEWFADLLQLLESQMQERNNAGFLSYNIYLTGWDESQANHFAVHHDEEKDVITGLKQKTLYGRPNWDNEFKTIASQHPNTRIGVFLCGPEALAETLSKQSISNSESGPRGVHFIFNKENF
Chain of NADPH oxidase 5 (Homo sapiens) (Q96PH1 whole entry, looked up): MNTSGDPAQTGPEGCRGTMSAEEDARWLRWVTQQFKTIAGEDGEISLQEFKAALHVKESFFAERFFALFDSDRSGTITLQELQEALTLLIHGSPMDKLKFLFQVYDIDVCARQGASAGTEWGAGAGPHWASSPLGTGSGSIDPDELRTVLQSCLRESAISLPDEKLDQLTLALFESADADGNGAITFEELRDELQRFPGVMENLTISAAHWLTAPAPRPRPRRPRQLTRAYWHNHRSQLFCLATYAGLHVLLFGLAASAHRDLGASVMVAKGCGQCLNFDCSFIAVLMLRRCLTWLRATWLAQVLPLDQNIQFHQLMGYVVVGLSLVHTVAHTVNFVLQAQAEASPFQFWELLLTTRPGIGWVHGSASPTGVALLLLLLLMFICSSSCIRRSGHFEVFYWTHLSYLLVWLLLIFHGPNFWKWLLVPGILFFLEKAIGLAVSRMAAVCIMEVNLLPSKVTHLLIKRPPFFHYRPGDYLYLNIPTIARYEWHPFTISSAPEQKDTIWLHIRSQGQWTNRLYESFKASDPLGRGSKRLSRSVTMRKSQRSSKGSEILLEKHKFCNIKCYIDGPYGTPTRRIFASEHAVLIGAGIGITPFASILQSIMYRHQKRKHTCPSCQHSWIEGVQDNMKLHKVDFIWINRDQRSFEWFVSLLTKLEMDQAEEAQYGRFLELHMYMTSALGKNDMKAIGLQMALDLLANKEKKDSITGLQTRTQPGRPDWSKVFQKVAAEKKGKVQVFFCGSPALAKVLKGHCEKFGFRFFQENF

As to `COc1cc2c(cc1OC)CN(C(=O)[C@@H]1[C@H]3C(=O)O[C@H](c4ccccc4)[C@H](c4ccccc4)N3[C@H](c3ccc(O)cc3)[C@@]13C(=O)Nc1ccc(C#CC4=CCCCC4)cc13)CC2`, the composite z-score in assay [1] stood at 0.236; in [6], 1.03; in assay [7], 0.271; in assay [8] it was 0.335; in assay [9], 0.794; in assay [10] it was 1.07. The same compound came in with a composite z-score in [12] of 0.298. Further, the z-score in assay [2] is -1.56 (inactive); in assay [3] it was -0.376 (inactive); in assay [4], -0.375 (inactive); in assay [5], -0.493 (inactive); in assay [11], 2.03 (inactive); in [13], 1.18 (inactive). The z-score is 0.925 (inactive) in assay [14]; 1.2 (inactive) in assay [15]; 1.23 (inactive) in [16]; 0.458 in assay [17]; 1.36 (inactive) in assay [18]; 1.03 (inactive) in assay [19]. Further, the z-score in [20] is -0.337.

On to `COCCOC(=O)N1C(=O)[C@@]2(c3cc(C#CCCO)ccc31)[C@H](c1ccc(O)cc1)N1[C@H](c3ccccc3)[C@H](c3ccccc3)OC(=O)[C@H]1[C@@H]2C(=O)NC[C@H](O)c1ccccc1`, for which the composite z-score in assay [1] is 0.0153; in assay [6], -0.331; in [7], 0.0101; in [8], 0.127; in [9], -0.0807; in assay [10], 1.03. In addition, in assay [12], the composite z-score is -0.218. Also, the z-score in [2] is -1.64 (inactive); in [3], -0.718 (inactive); in [4], 0.0776 (inactive); in [5], -0.583 (inactive); in assay [11], 1.49 (inactive); in [13], 3.31 (inactive). Moreover, the z-score in [14] is 1.19 (inactive); in assay [15] it was 0.624 (inactive); in assay [16], 0.555 (inactive); in assay [17] it was 0.0833; in assay [18] it was 0.878 (inactive); in assay [19], 0.521 (inactive). Moreover, in [20], the z-score is -0.0839.

For the compound `Cc1ccc(S[C@]2(C(=O)NC(C)C)CC(=O)N(Cc3ccccc3)[C@@H]2c2ccc(CO)cc2)cc1`, the composite z-score in assay [1] was -0.394; in assay [6] it was -0.375; in assay [7] it was -0.143; in [8], -1.65; in assay [9], -1.5; in assay [10], -0.501. The composite z-score in [12] was 0.082. Moreover, the z-score in [2] is -2.19 (inactive); in assay [3] it was -1.55 (inactive); in assay [4] it was -0.295 (inactive); in assay [5], 0.12 (inactive); in [11] it was 1.33 (inactive); in [13], 1.66 (inactive). Besides, the z-score is -0.709 (inactive) in assay [14]; -0.379 (inactive) in assay [15]; -0.581 (inactive) in assay [16]; 1.46 in assay [17]; -0.101 (inactive) in assay [18]; 0.0692 (inactive) in assay [19]. Moreover, the z-score in [20] is -0.771.

For the compound `COCCCNC(=O)[C@@]1(Cc2ccccc2I)c2ccccc2C(=O)N(C2CCCCC2)[C@H]1c1ccc(CO)cc1`, the composite z-score in assay [1] is 0.665; in assay [6] it was -0.0972; in [7] it was 0.115; in assay [8], -0.0751; in assay [9], 0.646; in [10], 1.04. In [12], this compound came in with a composite z-score of 0.293. Further, the z-score in assay [2] was -4.51 (inactive); in assay [3], -1.54 (inactive); in [4] it was 0.468 (inactive); in [5], -0.175 (inactive); in [11], 0.0773 (inactive); in assay [13], 8.09 (active). The z-score is 0.695 (inactive) in [14]; 2.44 (inactive) in assay [15]; 0.623 (inactive) in assay [16]; 0.453 in assay [17]; 0.392 (inactive) in assay [18]; -1.2 (inactive) in [19]. Moreover, in assay [20], the z-score was -3.06.

Turning to `C=CCN1C(=O)[C@]2(O[C@H](CCO)[C@@H]([Si](C)(C)c3ccc(OC)cc3)[C@@H]2C)c2cc(N3C(=O)c4ccccc4Oc4ccccc43)ccc21`, the composite z-score is 0.169 in assay [1]; 0.763 in assay [6]; -0.045 in assay [7]; 0.493 in assay [8]; 0.418 in assay [9]; 0.804 in assay [10]. The composite z-score in assay [12] worked out at 0.568. The z-score in [2] was -7.94 (inactive); in [3], -0.323 (inactive); in assay [4], 22.6 (active); in assay [5] it was -3.24 (inactive); in [11], -0.458 (inactive); in assay [13], 6.17 (inactive). Moreover, the z-score was 2.82 (inactive) in assay [14]; -0.512 (inactive) in assay [15]; 2.95 (inactive) in assay [16]; 0.695 in [17]; 0.0876 (inactive) in assay [18]; 0.945 (inactive) in [19]. Besides, the z-score in assay [20] was -0.216.

As to `C[C@H]1C2[C@H](Cc3ccccc3)NC(=O)[C@]23C(=O)N[C@@H](Cc2ccccc2)C(=O)N2CCC[C@H]2C(=O)NC/C=C/CC/C=C/C3[C@@H]2O[C@]12C` (stereo not given in full), the composite z-score in assay [1] was 0.241; in assay [6], -0.423; in assay [7], -0.0986; in assay [8] it was -0.0723; in assay [9], 0.49; in [10] it was 0.975. The same compound yielded a composite z-score in [12] of 0.32. Further, the z-score in assay [2] is -2.38 (inactive); in [3] it was -0.165 (inactive); in [4], 0.941 (inactive); in [5] it was -0.688 (inactive); in [11], -0.488 (inactive); in assay [13], 1.13 (inactive). Further, the z-score in assay [14] was 0.186 (inactive); in assay [15] it was 0.0233 (inactive); in assay [16] it was 0.599 (inactive); in assay [17], -0.191; in assay [18], 1.25 (inactive); in assay [19] it was 1.11 (inactive). Besides, the z-score in assay [20] was 1.25.

`COc1ccc([Si](C)(C)[C@H]2[C@H](CC(=O)N(CCO)Cc3ccccc3)O[C@@]3(C(=O)N(Cc4ccc(N5C(=O)c6cccc7cccc5c67)cc4)c4ccccc43)[C@@H]2C)cc1`: the composite z-score in [1] was 0.954; in assay [6], 0.555; in assay [7], 0.545; in assay [8] it was -0.237; in [9], 0.454; in assay [10], 2.17. The composite z-score in assay [12] worked out at 0.542. Further, the z-score in assay [2] is -4.47 (inactive); in assay [3] it was 0.278 (inactive); in [4], 0.353 (inactive); in [5], -0.429 (inactive); in [11], -0.263 (inactive); in assay [13], 15.2 (active). The z-score in assay [14] was 3.52 (inactive); in [15], 1.24 (inactive); in [16], 1.48 (inactive); in assay [17] it was 0.294; in assay [18], 1.52 (inactive); in [19] it was 0.695 (inactive). Moreover, the z-score in assay [20] came out at 2.88.

Take `COC(=O)[C@@]1(Cc2ccc(F)cc2)[C@H]2c3cc(C(=O)N(C)C)n(Cc4cccc5ccccc45)c3C[C@H]2CN1C(=O)c1ccccc1`: the composite z-score was 1.23 in assay [1]; 0.0609 in [6]; 0.115 in [7]; 0.639 in [8]; 1.49 in assay [9]; -0.685 in assay [10]. In [12], the composite z-score amounted to 0.0568. Moreover, the z-score was -0.741 (inactive) in assay [2]; 0.529 (inactive) in assay [3]; 0.0075 (inactive) in [4]; 0.287 (inactive) in assay [5]; -1.92 (inactive) in assay [11]; 8.44 (active) in assay [13]. Further, the z-score in [14] was 1.29 (inactive); in assay [15], 1.07 (inactive); in assay [16], 1.28 (inactive); in assay [17], -0.779; in assay [18] it was 0.105 (inactive); in assay [19] it was -3.8 (inactive). Moreover, the z-score in [20] amounted to 0.592.
